Experimental data from PubChem BioAssay.
Unmarked numbers belong to inactive results. Activity calls are given as the source filed them.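 How the source made its calls: active means thallium flux through the channel raised or lowered by more than 3 SD from vehicle-only wells, actives on both sides; inactive means the rest.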

The molecules below were run on F380Y (assay: modulators of BK channel variants, profiling panel, selectivity assay, cell-based, U2OS BacMam, thallium flux, beta subunits (AID 1259406;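 further: initial slope of Thallos dye fluorescence rise after thallium is added; log ratio against the mean of 0.3% DMSO vehicle wells on the same plate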)). Settings: at 30 µM.

Structure (SMILES)	log fold change Tl+ flux
N#Cc1ccc(NCCc2ccccn2)c([N+](=O)[O-])c1	0.00452
Cc1cc(CNCC(O)C(F)(F)F)no1 (stereo not given)	-0.0368
CSC(NCc1cccnc1)=C(C#N)S(=O)(=O)c1ccc(Cl)cc1	0.0268
Cc1c(C(=O)Nc2ccc(N3CCOCC3)c(Cl)c2)cnn1-c1ccc(F)cc1	-0.0177
Cc1nc(C)c(C(=O)O)c(-c2ccsc2)c1C(=O)O	0.00149
CCCCCCCCCCCC(=O)N1CC(=O)NC(=O)C1	-0.0479
Cc1cccc(N=Cc2cc(Cl)cc(Cl)c2O)c1C	0.049
Cc1ccc(I)cc1[N+](=O)[O-]	0.00211
Cc1ccccc1C=C1N=C(c2ccccc2)OC1=O	-0.012
O=C(NNc1c(Cl)cccc1Cl)c1csc(Cc2c(Cl)cccc2Cl)n1	0.031
CCSc1n[nH]c(=S)s1	-0.0724
COc1cc(C(F)(F)F)nc2ccc(C#CCOC(=O)Nc3cccc(Cl)c3)cc12	-0.0208
CC12CCC(c3c1nn(-c1ccccc1)c3C(F)(F)F)C2(C)C (stereo not given)	0.0382
COC(=O)C1=C(C)NC(C)=C(C(=O)OC)C1c1ccccc1	-0.0145
O=C(C(=NN=Cc1ccc2c(c1)OCO2)c1ccccc1)c1ccccc1	-0.0112
COc1ccc(Cl)cc1N1C(=O)C=C(c2ccccc2)C1=O	0.0164
O=c1[nH]nc(N2CCSCC2)[nH]1	0.00841
Clc1ccc(-c2nc(-c3cnccn3)no2)cc1	-0.0251
NNC(=O)Cc1csc2nc(-c3ccccc3)nn12	0.0124
CN(C)C=Nc1cc(Cl)c(-n2cccc2)cc1Oc1ccc(Cl)cc1	0.0245

Structure (SMILES)	log fold change Tl+ flux
Oc1ccccc1C=NCCN=Cc1ccccc1O	-0.0379
CC(C)(C)OC(=O)N1CCC(c2nc(-c3ccc(Cl)s3)cs2)CC1	0.0108
O=S(=O)(Cc1nc(-c2ccc3c(c2)OCCO3)cs1)c1ccccn1	-0.0443
Cn1c(SCCS(=O)(=O)c2ccc(OC(F)(F)F)cc2)nnc1C(F)(F)F	-0.047
Cc1ccc(S(N)(=O)=O)c(I)c1	0.00642
O=C(Nc1ccc(OC(F)(F)F)cc1)OC1CN(C(c2ccccc2)c2ccccc2)C1	-0.0399
CCN1CCC(O)(C#Cc2ccccc2)CC1	-0.00462
COC(=O)c1ccc(C=Cc2cccc(Cl)c2)s1	-0.0764
CCc1[nH]c(=S)[nH]c(=O)c1C#N	-0.0598
O=C(CC1SC(=NC2CC3C=CC2C3)NC1=O)Nc1ccccc1Cl (stereo not given)	0.0694
O=S(=O)(Cc1nc(C=Cc2cc(C(F)(F)F)cc(C(F)(F)F)c2)no1)c1ccc(Cl)cc1	-0.0307
O=C1CSC(=S)N1N=Cc1cccnc1	0.0409
O=C(NC1CCSC1)c1ccccc1NS(=O)(=O)c1ccccc1 (stereo not given)	-0.000365
CCOC(=O)c1nn(-c2ccc(C(C)(C)C)cc2)c(=O)c(C#N)c1C	-0.364 (active)
O=C(NNC(=O)c1ccc2nonc2c1)c1cccc(C(F)(F)F)c1	0.0115
CCOC(=O)C(C)Oc1ccc(NS(=O)(=O)c2cc(OC)ccc2OC)cc1Cl (stereo not given)	-0.0459
O=C(Nc1ccc(-n2ccc(C(F)(F)F)n2)cc1)C1=Cc2cc(Cl)ccc2OC1	0.0274
CC(=O)c1sc(SCc2ccc(Cl)cc2)c2c1CC(C)(C)CC2=O	-0.0184
Cc1cc(-c2nn(C)c(=O)c3ccccc23)cc(C)c1O	0.00104
Cn1ncc2ccccc2c1=O	0.0178

The molecules below were run on F380Y/beta1 in the same assay as above. Settings: at 30 µM.

Structure (SMILES)	log fold change Tl+ flux
N#Cc1ccc(NCCc2ccccn2)c([N+](=O)[O-])c1	-0.0335
Cc1cc(CNCC(O)C(F)(F)F)no1 (stereo not given)	0.043
CSC(NCc1cccnc1)=C(C#N)S(=O)(=O)c1ccc(Cl)cc1	0.0532
Cc1c(C(=O)Nc2ccc(N3CCOCC3)c(Cl)c2)cnn1-c1ccc(F)cc1	-0.00879
Cc1nc(C)c(C(=O)O)c(-c2ccsc2)c1C(=O)O	0.0257
CCCCCCCCCCCC(=O)N1CC(=O)NC(=O)C1	-0.037
Cc1cccc(N=Cc2cc(Cl)cc(Cl)c2O)c1C	0.0694
Cc1ccc(I)cc1[N+](=O)[O-]	-0.0212
Cc1ccccc1C=C1N=C(c2ccccc2)OC1=O	0.0199
O=C(NNc1c(Cl)cccc1Cl)c1csc(Cc2c(Cl)cccc2Cl)n1	-0.0231
CCSc1n[nH]c(=S)s1	0.0129
COc1cc(C(F)(F)F)nc2ccc(C#CCOC(=O)Nc3cccc(Cl)c3)cc12	0.0282
CC12CCC(c3c1nn(-c1ccccc1)c3C(F)(F)F)C2(C)C (stereo not given)	0.00752
COC(=O)C1=C(C)NC(C)=C(C(=O)OC)C1c1ccccc1	0.00442
O=C(C(=NN=Cc1ccc2c(c1)OCO2)c1ccccc1)c1ccccc1	-0.00905
COc1ccc(Cl)cc1N1C(=O)C=C(c2ccccc2)C1=O	0.00407
O=c1[nH]nc(N2CCSCC2)[nH]1	0.0329
Clc1ccc(-c2nc(-c3cnccn3)no2)cc1	0.0188
NNC(=O)Cc1csc2nc(-c3ccccc3)nn12	0.00927
CN(C)C=Nc1cc(Cl)c(-n2cccc2)cc1Oc1ccc(Cl)cc1	0.0128

Structure (SMILES)	log fold change Tl+ flux
Oc1ccccc1C=NCCN=Cc1ccccc1O	-0.0045
CC(C)(C)OC(=O)N1CCC(c2nc(-c3ccc(Cl)s3)cs2)CC1	0.0589
O=S(=O)(Cc1nc(-c2ccc3c(c2)OCCO3)cs1)c1ccccn1	-0.0373
Cn1c(SCCS(=O)(=O)c2ccc(OC(F)(F)F)cc2)nnc1C(F)(F)F	-0.00843
Cc1ccc(S(N)(=O)=O)c(I)c1	0.0178
O=C(Nc1ccc(OC(F)(F)F)cc1)OC1CN(C(c2ccccc2)c2ccccc2)C1	-0.0331
CCN1CCC(O)(C#Cc2ccccc2)CC1	0.0157
COC(=O)c1ccc(C=Cc2cccc(Cl)c2)s1	-0.0156
CCc1[nH]c(=S)[nH]c(=O)c1C#N	0.0419
O=C(CC1SC(=NC2CC3C=CC2C3)NC1=O)Nc1ccccc1Cl (stereo not given)	0.0502
O=S(=O)(Cc1nc(C=Cc2cc(C(F)(F)F)cc(C(F)(F)F)c2)no1)c1ccc(Cl)cc1	0.0685
O=C1CSC(=S)N1N=Cc1cccnc1	0.00585
O=C(NC1CCSC1)c1ccccc1NS(=O)(=O)c1ccccc1 (stereo not given)	-0.00386
CCOC(=O)c1nn(-c2ccc(C(C)(C)C)cc2)c(=O)c(C#N)c1C	-0.189 (active)
O=C(NNC(=O)c1ccc2nonc2c1)c1cccc(C(F)(F)F)c1	0.037
CCOC(=O)C(C)Oc1ccc(NS(=O)(=O)c2cc(OC)ccc2OC)cc1Cl (stereo not given)	-0.0343
O=C(Nc1ccc(-n2ccc(C(F)(F)F)n2)cc1)C1=Cc2cc(Cl)ccc2OC1	-0.019
CC(=O)c1sc(SCc2ccc(Cl)cc2)c2c1CC(C)(C)CC2=O	0.0319
Cc1cc(-c2nn(C)c(=O)c3ccccc23)cc(C)c1O	0.0146
Cn1ncc2ccccc2c1=O	0.0239
